Compounds without any hit were thinned out: in the full panel of roughly 83,000, 20% have a hit.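 Plates (96-well) were seeded with cells, treated with compound at one concentration, and incubated for 48 hours before percent growth was determined.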 Activity calls are given as the source filed them. The calls were made as follows: active = growth percent below 10; inactive = the rest.
Legend:
Experiment in all cases: NCI-60 one-dose screen, 48 h (100 = growth as untreated, 0 = no growth, -100 = all killed)
Conditions in all cases: 10 µM unless noted
[1] = test system: NCI-H23 lung
[2] = test system: NCI-H226 lung
[3] = test system: NCI-H322M lung
[4] = test system: HOP-62 NSCLC
[5] = test system: NCI-H460 lung
[6] = test system: HOP-92 NSCLC
[7] = test system: NCI-H522 lung
[8] = test system: A549/ATCC NSCLC
[9] = test system: 786-0 renal
[10] = test system: COLO 205 colon

Measured: growth

C#CCOc1ccccc1/C=N/Nc1nc(-c2ccc(Cl)cc2)cs1
inactive: [1] 83.3% | [2] 82.8% | [3] 90.6% | [4] 96% | [5] 97.7% | [6] 88.2% | [7] 87.8% | [8] 101% | [9] 102% | [10] 109%

CC1(C)CC[C@]23CC[C@]4(C)[C@H](CC[C@@H]5[C@@]6(C)CC[C@H](NCO)C(C)(C)[C@@H]6CC[C@]54C)[C@H]2[C@H]1OC3
inactive: [1] 55.7% | [2] 97.2% | [3] 84.2% | [4] 79.8% | [6] 40.1% | [7] 101% | [8] 60.5% | [9] 64.3%
active: [5] -41.1% | [10] -48.5%

O=S(=O)(Oc1ccc(-c2cn3ccoc3n2)cc1)c1cccc(C(F)(F)F)c1
inactive: [1] 98% | [2] 93.5% | [3] 102% | [4] 104% | [5] 104% | [6] 91.7% | [7] 90.3% | [8] 99.6% | [9] 99.9% | [10] 115%

Cc1ccc2c(n1)C(=O)C(Cl)=C(Nc1ccc(C)c(C)c1)C2=O
inactive: [1] 11.7% | [2] 36% | [3] 60.9% | [4] 60.2% | [5] 46.4% | [6] 105% | [7] 58.9% | [8] 24.5% | [9] 104% | [10] 105%

CCOC(=O)c1ccccc1NC1=C(Cl)C(=O)c2nc(C)ccc2C1=O
inactive: [1] 81.5% | [2] 100% | [3] 101% | [4] 102% | [5] 99.8% | [6] 118% | [7] 102% | [8] 107% | [9] 104% | [10] 120%

Cc1ncn(-c2ccc(/C=N/Nc3ccnc4cc(Cl)ccc34)cc2)c1C
active: [5] -52.3% | [6] -28.2% | [7] -66.2% | [8] 0.0933% | [9] -89.4% | [10] -96.5%
inactive: [1] 54.1% | [2] 94.1% | [3] 45.5% | [4] 102%

CC1=C(C)C(=O)C(Nc2cccc(C(=O)OC(C)(C)C)c2)=CC1=O
inactive: [1] 28.8% | [2] 64.5% | [3] 94.5% | [4] 78.4% | [5] 93.1% | [6] 78.8% | [7] 82.2% | [8] 106% | [9] 89.9% | [10] 107%

CC1=C(C)C(=O)C(Nc2ccc(C)c(C)c2)=C(Br)C1=O
inactive: [1] 76.9% | [2] 89.6% | [3] 102% | [4] 104% | [5] 99.6% | [7] 97.2% | [8] 103% | [9] 105% | [10] 116%
active: [6] 3.51%

C=C(C)[C@@H]1CC[C@]2(COP(=O)(OCC)OCC)CC[C@]3(C)[C@H](CC[C@@H]4[C@@]5(C)CC[C@H](OP(=O)(OCC)OCC)C(C)(C)[C@@H]5CC[C@]43C)[C@@H]12
inactive: [1] 13.5% | [2] 28.3% | [3] 59.6% | [4] 63.5% | [5] 22.3% | [6] 42.2% | [7] 35.5% | [8] 28.4% | [9] 72.8% | [10] 44.2%

COc1ccc(C(C)=C(c2ccc(OCCN3CCCCCC3)cc2)c2ccc(OCCN3CCCCCC3)cc2)cc1
active: [1] -40.3% | [2] -46.1% | [3] -11.7% | [4] -52.4% | [5] -57.2% | [6] -8.87% | [7] -52% | [8] -35.9% | [9] -93.9% | [10] -60.8%

NS(=O)(=O)c1ccc(Nc2nc(N/N=C/c3ccc4c(c3)OCO4)nc(Nc3ccccc3)n2)cc1
inactive: [1] 25.1% | [2] 65% | [3] 61.3% | [4] 29% | [6] 66% | [7] 60.8% | [8] 74.7% | [9] 61.1% | [10] 49.7%
active: [5] 2.83%

Cc1ccc(CSC2=C(Cl)CN(c3ccc(Cl)cc3)C2=O)cc1
inactive: [1] 105% | [2] 98.4% | [3] 104% | [4] 103% | [5] 103% | [6] 95.2% | [8] 104% | [9] 105% | [10] 129%
active: [7] -4.44%

CCC(=C(c1ccc(OCCN2CCCCCC2)cc1)c1ccc(OCCN2CCCCCC2)cc1)c1ccc(Cl)cc1
inactive: [1] 19.4% | [2] 52.1% | [3] 18% | [4] 58.2% | [6] 32.3%
active: [5] -39.7% | [7] -5.58% | [8] -21.3% | [9] -81.1% | [10] -57.7%

Cc1cc(C)cc(NC2=C(Cl)C(=O)c3nc(C)ccc3C2=O)c1
inactive: [1] 22.1% | [2] 28.5% | [3] 91.7% | [4] 101% | [5] 93.1% | [6] 118% | [7] 19% | [8] 73.7% | [9] 79% | [10] 107%

CN1CCN(c2ccc(Nc3nc(NCCNS(=O)(=O)c4ccc5ccccc5c4)c4sccc4n3)cc2)CC1
inactive: [1] 84.3% | [2] 98.4% | [3] 83.7% | [4] 97.5% | [5] 74.3% | [6] 47.8% | [7] 87.4% | [8] 84.3% | [9] 56.3% | [10] 13.3%

Cn1c(SCC(=O)c2ccc(F)cc2)nc2ccccc2c1=O
inactive: [1] 84.5% | [2] 93% | [3] 99.8% | [4] 93.6% | [5] 101% | [6] 61.3% | [7] 83.9% | [8] 104% | [9] 96.8% | [10] 123%

Cc1ccc(NC2=C(Cl)C(=O)c3nc(C)ccc3C2=O)c(C)c1
inactive: [2] 23.2% | [3] 36.7% | [4] 47.2% | [5] 46.2% | [6] 84.7% | [8] 46.5% | [9] 23.7% | [10] 98%
active: [1] -49.9% | [7] -38.3%

C#CCOc1cccc(-c2nc(N)nc(Nc3ccccc3SSc3ccccc3Nc3nc(N)nc(-c4cccc(OCC#C)c4)n3)n2)c1
active: [1] -6.17% | [2] 1.74% | [4] -63.2% | [5] -15.7% | [8] -39.7%
inactive: [3] 80.9% | [6] 87.6% | [7] 79.8% | [9] 96.9% | [10] 114%

C#Cc1cc(OC)c(C(=O)Nc2ccc(F)cc2C(=O)Nc2cccc(S(=O)(=O)C(F)(F)F)c2)cn1
active: [1] -49.4% | [6] -65.7% | [7] -69.3% | [8] -7.6% | [9] -78.7%
inactive: [2] 13.1% | [3] 88.9% | [4] 16.3% | [5] 26.6% | [10] 52.2%

CCCCN1C(=O)/C(=c2\sc3n(c2=O)C2C(NN=3)N(CC)C(=O)N2CC)c2cc(C)ccc21 (stereo not given)
inactive: [1] 95.5% | [2] 87.3% | [3] 88.1% | [4] 108% | [5] 102% | [6] 86.5% | [7] 88.3% | [8] 91.4% | [9] 94.4% | [10] 94%

C#Cc1cc(C(=O)Nc2ccc(CNCCN3CCOCC3)c(C(F)(F)F)c2)ccc1C
inactive: [1] 92.2% | [2] 95.4% | [3] 98.3% | [4] 102% | [5] 101% | [6] 68.7% | [7] 89.6% | [8] 87.7% | [9] 80.7% | [10] 105%

COc1ccc(-c2c3c(cn2Cc2cccc(OC)c2)-c2oncc2CCC3)cc1
inactive: [1] 105% | [2] 85% | [3] 103% | [4] 102% | [5] 98.9% | [6] 74.2% | [7] 96.3% | [8] 98.9% | [9] 103% | [10] 95.2%

C#CCN(C)CCCOc1ccc(NC(=O)CCCCCCCCC(=O)NO)cc1Cl
inactive: [1] 54.2% | [2] 73.2% | [3] 92.2% | [4] 77.6% | [5] 81.8% | [6] 64.8% | [7] 51.9% | [8] 72.9% | [9] 87.9% | [10] 76.1%

O=C(O)CC1CCN(c2ccc3nnc(Cl)n3n2)CC1
inactive: [1] 93.9% | [2] 98.7% | [3] 96.2% | [4] 93.3% | [5] 108% | [6] 96.2% | [7] 96% | [8] 103% | [9] 100% | [10] 107%

O=c1c2ccccc2cc2n1CCN=C2c1ccccc1
inactive: [1] 93.8% | [2] 96% | [3] 99.7% | [4] 116% | [5] 101% | [6] 81% | [7] 98% | [8] 102% | [9] 96.8% | [10] 103%

CCNCCOc1ccc(/C(=C(/CC)c2ccc(Cl)cc2)c2ccc(OCCCN(C)C)cc2)cc1
active: [1] -87.3% | [2] -66.4% | [3] -95.4% | [4] -80.1% | [5] -74.2% | [6] -74.6% | [7] -76.7% | [8] -60.9% | [9] -86% | [10] -82.3%

C1=CC(c2nn3c(-c4ccccc4)nnc3s2)=Cc2ccccc2O1
inactive: [1] 75.8% | [2] 31.7% | [3] 96.3% | [4] 105% | [5] 87.2% | [6] 55.9% | [7] 83.8% | [8] 89.7% | [9] 91.8% | [10] 90.2%

Reference: PubChem BioAssay (NCI)
